Test results as given in ChEMBL document CHEMBL3988442, “University of Dundee, Small-Polar-MMV Screening Library” (2021).
Hit rate of the full screen: of about 38,000 compounds, about 1,200 (3.2%) showed an effect of 50% or more. The median lay at about -58%. For the sample, strong results were picked, then their nearest neighbours and some compounds at random.

Test system: Plasmodium falciparum
Test: Calibr Malaria Delayed Death Assay SOP
Format: functional, organism-based
Parameters: scale not given: in the data most compounds retested in dose-response had high values
Conditions: concentration 4.99e-06 (unit not given; other assays of the set use mol/L)

Row | SMILES | Percent Effect
1 | CC1c2cccn2CCN1C(=O)CCc1nc(-c2ccccc2)no1 (stereo not given) | -13.83%
2 | C[C@]1(O)CN(CCO)CC[C@@H]1Oc1cccc(F)c1 | 63.55%
3 | CN1CCCN(c2ccc(F)cc2CNC(=O)c2ccsc2)CC1 | 59.32%
4 | COc1cc(Cl)c(NCc2c(C)noc2C)cc1OC | -68.38%
5 | CN(C)CCN1C[C@@H]2CN(c3ccccc3)C[C@@H]2C1=O.O=C(O)C(F)(F)F | -48.1%
6 | COC(=O)c1ccc(C2CC(=O)Nc3c2cnn3C)cc1 (stereo not given) | -67.54%
7 | CCC(O)(CNCc1cc[nH]n1)c1ccc(Br)cc1 (stereo not given) | 76.25%
8 | Cc1nc(N2CCCC2)nc2c1CCN(C(=O)NC(C)C)CC2 | 3.788%
9 | C[C@@H]1CN(C(=O)C2CCS(=O)(=O)CC2)C[C@@]1(O)C1CC1 | -43.61%
10 | CC(=O)c1cn(CCC(=O)Nc2c3c(nn2C)CSC3)c2ccccc12 | 26.69%
11 | CN(C(=O)CN1CCCC1Cc1ccccc1)c1ccccc1 (stereo not given) | 20.57%
12 | CCNC(=O)Cc1ccc(-c2cccc3c2CCNC3)cc1 | -6.885%
13 | O=C(O)C(F)(F)F.c1cnc(N2C[C@H]3CCN(CC4CC4)C[C@H]3C2)cn1 | 16.16%
14 | COCCNC(=O)C1CN(C(N)=O)Cc2ccnn2C1 (stereo not given) | -83.21%
15 | CC(O)CN1CCN(Cc2cccc(C#N)c2)CC1 (stereo not given) | 12.6%
16 | Cn1c(-c2cc3n(n2)CCCN(CC(=O)O)C3)nc2ccccc21 | -285%
17 | CCC1(CNC(=O)NC(c2nnc3n2CCC3)C(C)C)CCC1 (stereo not given) | -142%
18 | Cc1csc(C2CCCCN2C(=O)CN(C)C2CC2)n1 (stereo not given) | -127%
19 | CN(Cc1cccnc1)CC1CC12CCCC2 (stereo not given) | -51.15%
20 | CC1c2ccsc2CCN1Cc1cc2c(cc1O)OCO2 (stereo not given) | 25.38%
21 | OC(CNC1CCSCC1)c1cccc(OCc2ccccc2)c1 (stereo not given) | 73.71%
22 | COc1ccc(C(O)CN2CC(n3cc(C)cn3)C2)cc1 (stereo not given) | 19.27%
23 | CC(=O)NCCNC(=O)CN1CCCC1c1c(C)nn(C)c1C (stereo not given) | -114%
24 | CN1CCOC(CNCc2cccc(OCC(F)(F)F)c2)C1 (stereo not given) | 11.83%
25 | c1ccc(-n2nnnc2NCc2ccc3c(c2)OCO3)cc1 | -79.7%
26 | CCCc1nnsc1C(=O)NCC(O)c1ccc(SC)cc1 (stereo not given) | -63.08%
27 | CS(=O)(=O)N1CCC2(CCN(Cc3nccs3)CC2)CC1.O=C(O)C(F)(F)F | -92.74%
28 | Cc1ccsc1C(Cc1ccccc1)NC(=O)CSCC(N)=O (stereo not given) | -15.45%
29 | CC(C)NC(=O)[C@@H]1C[C@H]2NCC[C@H]2O1.Cl | -114.2%
30 | COc1ccc(Nc2c[nH]c(=O)[nH]c2=O)cc1 | -70.96%
